Structures are written as SMILES.

Test system in the first test: not listed separately
The experiment in a line: viability profiling in RPMI8226 myeloma cells – cell-based, resazurin fluorescence, basal, 24 h, PK04 Diversity Set, profiling panel (AID 1180).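 Note: RPMI8826 multiple myeloma cell line at 5000 cells per well; test concentration not given here.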 The conditions noted are these: higher = more signal. Background: The colour change of resazurin is a common sign of viable cells or microbes.
On to `CN1C(=O)C2C=CC(C(O)c3ccccn3)N(Nc3ccccc3)C2C1=O` (configuration not stated), for which the z-score is -0.878.

On to `COc1ccc(C#Cc2ccc3c(c2)[C@]2(C(=O)N3)[C@H](c3ccc(O)cc3)N3[C@H](c4ccccc4)[C@H](c4ccccc4)OC(=O)[C@H]3[C@@H]2C(=O)N2CCCCCCC2)cc1`, for which the z-score came out at 0.326.

`O=C1OCCC=C[C@H]2OC34C=CCN(Cc5ccccc5)C(=O)[C@H]3N(CCCCCO)C(=O)[C@@H]4C12` (some centres not stated): the z-score was found to be 1.4.

`COC(=O)C(CC#Cc1ccc2c(c1)[C@]1(C(=O)N2)[C@H](C(=O)NC[C@H](O)c2ccccc2)[C@H]2C(=O)O[C@H](c3ccccc3)[C@H](c3ccccc3)N2[C@@H]1c1ccc(OCCO)cc1)C(=O)OC` registered a z-score of -0.223.

In turn, `COCCOC(=O)N1C(=O)[C@@]2(c3cc(C#CCNC(N)=O)ccc31)[C@H](c1ccc(O)cc1)N1[C@H](c3ccccc3)[C@H](c3ccccc3)OC(=O)[C@H]1[C@@H]2C(=O)NC[C@H](O)c1ccccc1` returned a z-score of -0.949.

Regarding `COC(=O)[C@@]1(Cc2ccccc2)[C@H]2c3cc(C(=O)N4CCCC4)n(Cc4ccc(C)o4)c3C[C@H]2CN1C(=O)c1ccccc1`, the z-score was -2.47.

`COCC(=C=CC[C@H](O)c1ccc(OCCO)cc1)C[C@H](O)c1cc(Cl)cc(Cl)c1O`: the z-score is 0.708.

The target in a further test is E3 ubiquitin-protein ligase XIAP (Homo sapiens) (UniProt P98170). In words: small molecules binding XIAP protein – biophysical, small-molecule microarray, fluorescence 635 nm, primary screen (AID 1181).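 Note: score merges 667 nm emission and signal to noise over triplicate slides.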 The conditions noted are these: higher = more signal.
Sequence of E3 ubiquitin-protein ligase XIAP (Homo sapiens) (P98170 whole entry, looked up): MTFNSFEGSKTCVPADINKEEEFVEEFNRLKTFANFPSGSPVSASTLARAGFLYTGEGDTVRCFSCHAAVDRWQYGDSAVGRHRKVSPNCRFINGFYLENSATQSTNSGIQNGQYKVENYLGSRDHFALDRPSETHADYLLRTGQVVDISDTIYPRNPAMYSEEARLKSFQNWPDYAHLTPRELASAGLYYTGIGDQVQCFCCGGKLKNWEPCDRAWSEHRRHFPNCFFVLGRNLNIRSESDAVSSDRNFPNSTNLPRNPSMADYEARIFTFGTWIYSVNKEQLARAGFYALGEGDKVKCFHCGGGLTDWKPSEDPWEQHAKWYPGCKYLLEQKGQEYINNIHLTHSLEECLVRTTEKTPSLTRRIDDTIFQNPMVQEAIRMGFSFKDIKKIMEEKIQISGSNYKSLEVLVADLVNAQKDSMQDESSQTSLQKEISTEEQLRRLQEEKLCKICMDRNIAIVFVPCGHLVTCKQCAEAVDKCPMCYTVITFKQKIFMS
In the case of `C=CCC(OC(C)=O)[C@@H]1[C@@H](N(Cc2ccc(-c3ccccc3)cc2)C(=O)Cc2ccc(OC)cc2)c2cc(OCCCO)ccc2N1C(=O)c1ccc2ccccc2n1` (some centres not stated), the composite z-score is -0.266.

The molecule `COc1ccc(C#Cc2ccc3c(c2)[C@]2(C(=O)N3)[C@H](C(=O)NC[C@H](O)c3ccccc3)[C@H]3C(=O)O[C@H](c4ccccc4)[C@H](c4ccccc4)N3[C@@H]2c2ccc(OCCO)cc2)cc1` registered a composite z-score of -0.125.

In turn, `COCCOC(=O)N1C(=O)[C@@]2(c3cc(C#CC4(O)CCCCCC4)ccc31)[C@H](C(=O)N1CCCCCCC1)[C@H]1C(=O)O[C@H](c3ccccc3)[C@H](c3ccccc3)N1[C@@H]2c1ccccc1OCCO` returned a composite z-score of 0.026.

`COC(=O)c1ccc(OC)c(/C=C\CC(OC(C)=O)c2ccccc2)c1` (configuration not stated) returned a composite z-score of 0.0131.

For `Cc1ccc([C@H]2C(C(=O)O)=C[C@@H](C)N2S(=O)(=O)c2ccc(C)cc2)cc1`, the composite z-score is 0.254.

Take `NCCCCCCNC(=O)[C@H]1C[C@H]2C(=O)NCC(=O)N2[C@H]1c1cccc(OCCO)c1`: the composite z-score is 0.0785.

Take `COc1ccc(CCN2C(=O)[C@@]3(Cc4ccccc42)c2ccccc2C(=O)N(Cc2ccccc2Cl)[C@H]3c2ccc(CO)cc2)cc1`: the composite z-score was -0.142.

In turn, `C=CC[C@@H](OC(=O)Nc1ccc(OC)cc1)c1ccc(O)c2ccccc12` showed a composite z-score of 0.0413.

`CC(C)C[C@@H]1NC(=O)[C@@H]2C[C@H](C(=O)NCCCCCC[N+](C)(C)C)[C@H](c3ccc(O)cc3)N2C1=O`: the composite z-score was -0.0056.

For `O=C1C=CC(=O)[C@@H]2CC(COc3ccccc3)=C3[C@@H](CCc4ccccc4)OB(O)C[C@@H]3[C@H]12`, the composite z-score amounted to 0.0767.

The molecule `CN(C)CCCCNC(=O)[C@H]1C[C@H]2C(=O)N[C@@H](Cc3ccccc3)C(=O)N2[C@H]1c1ccc(O)cc1` registered a composite z-score of 0.0256.

`CCCC[C@H]1OB(O)C[C@H]2C1=C(C)C[C@H]1C(=O)N(Cc3ccccc3)C(=O)[C@H]12` yielded a composite z-score of -0.0627.

As for `C=C[C@@H](COC(C)=O)N(Cc1ccc([N+](=O)[O-])cc1)S(=O)(=O)c1ccc(Br)cc1`, the composite z-score came to 0.0345.

`COc1ccc([Si](C)(C)[C@@H]2[C@@H](CCn3cc([C@H](O)c4ccccc4)nn3)O[C@]3(C(=O)N(Cc4ccc(N5C(=O)c6cccc7cccc5c67)cc4)c4ccccc43)[C@H]2C)cc1` had a composite z-score of -0.157.

Consider `CC(C)(C)OC(=O)CC[C@@]1(C(=O)NCCN2CCOCC2)N=C(c2ccc(OCCCO)cc2)O[C@@H]1c1ccccc1`, for which the composite z-score was found to be 0.228.

Turning to `O=C1O[C@@H](c2ccccc2)[C@@H](c2ccccc2)N2[C@@H](c3ccccc3OCCO)[C@]3(C(=O)Nc4ccc(C#CC5(O)CCCCCC5)cc43)[C@@H](C(=O)Nc3nc4ccccc4s3)[C@H]12`, the composite z-score came out at 0.0077.

Turning to `COCCOC(=O)N1C(=O)[C@@]2(c3cc(C#CCNC(N)=O)ccc31)[C@H](c1ccc(OCCO)cc1)N1[C@H](c3ccccc3)[C@H](c3ccccc3)OC(=O)[C@H]1[C@@H]2C(=O)N1CCc2cc(OC)c(OC)cc2C1`, the composite z-score was -0.0999.

Regarding `CCOC(=O)C[C@H]1[C@H](OC(=O)c2ccc(C(=O)c3ccccc3)cc2)[C@@H](NC(=O)C2CCCCC2)c2cc(OCCCO)ccc2N1C(=O)c1ccccc1`, the composite z-score was -0.145.

`CC(C)=CCCC(C)=CC(O)C1C=CC2C(=O)N(c3ccccc3)C(=O)C2N1Nc1ccccc1` (configuration not stated) gave a composite z-score of 0.0655.

As for `COC(=O)[C@@]1(Cc2ccc(OC)cc2)[C@H]2c3cc(C(=O)N4CCCC4)n(CCc4c[nH]c5cc(F)ccc45)c3C[C@H]2CN1C(=O)c1ccccc1`, the composite z-score was 0.172.

For `Cc1ccc(F)cc1S(=O)(=O)N[C@@H]1CCN(Cc2ccc(-c3ccccc3)cc2)C1`, the composite z-score was 0.0368.

Regarding `COC(=O)[C@@]1(Cc2ccc(OC)cc2)[C@H]2c3cc(C(=O)N(C)C)n(Cc4c(OC)[nH]cc(C)c4=O)c3C[C@H]2CN1C(=O)c1ccccc1`, the composite z-score was found to be 0.295.

The molecule `[N-]=[N+]=Nc1ccccc1[C@H]1OC(c2ccc(OCCCO)cc2)=N[C@@]1(CCS(=O)(=O)c1ccccc1)C(=O)O` had a composite z-score of 0.143.

As for `COC(=O)c1ccc(C(O)C2C=CC3C(=O)N(C)C(=O)C3N2NC(=O)OC(C)(C)C)o1` (configuration not stated), the composite z-score came to 1.42.

`CC=CC(O)C1C=CC2C(=O)N(c3ccccc3)C(=O)C2N1Nc1ccc(C(C)C)cc1` (configuration not stated) returned a composite z-score of 0.384.

As for `O=C1C[C@@](C(=O)NC2CC2)(c2ccc([N+](=O)[O-])cc2)[C@@H](c2ccc(CO)cc2)N1CC12CC3CC(CC(C3)C1)C2`, the composite z-score came to 0.0975.

Turning to `COc1ccc(C(O)C2C=CC3C(=O)N(C)C(=O)C3N2Nc2ccccc2)cc1OCc1ccccc1` (configuration not stated), the composite z-score came out at 0.209.

Consider `[N-]=[N+]=NCc1ccccc1C[C@@]1(C(=O)N2CCOCC2)N=C(c2ccc(OCCCO)cc2)O[C@@H]1c1ccccc1CN=[N+]=[N-]`, for which the composite z-score was -0.138.

For the molecule `CN1C(=O)C2C=CC(C(O)c3ccccn3)N(Nc3ccccc3)C2C1=O` (configuration not stated), the composite z-score stood at 0.742.

`COc1ccc(C#Cc2ccc3c(c2)[C@]2(C(=O)N3)[C@H](c3ccc(O)cc3)N3[C@H](c4ccccc4)[C@H](c4ccccc4)OC(=O)[C@H]3[C@@H]2C(=O)N2CCCCCCC2)cc1` yielded a composite z-score of 0.536.

As to `O=C1OCCC=C[C@H]2OC34C=CCN(Cc5ccccc5)C(=O)[C@H]3N(CCCCCO)C(=O)[C@@H]4C12` (some centres not stated), the composite z-score turned out to be 0.13.

In the case of `COC(=O)C(CC#Cc1ccc2c(c1)[C@]1(C(=O)N2)[C@H](C(=O)NC[C@H](O)c2ccccc2)[C@H]2C(=O)O[C@H](c3ccccc3)[C@H](c3ccccc3)N2[C@@H]1c1ccc(OCCO)cc1)C(=O)OC`, the composite z-score was determined as 0.201.

For `COCCOC(=O)N1C(=O)[C@@]2(c3cc(C#CCNC(N)=O)ccc31)[C@H](c1ccc(O)cc1)N1[C@H](c3ccccc3)[C@H](c3ccccc3)OC(=O)[C@H]1[C@@H]2C(=O)NC[C@H](O)c1ccccc1`, the composite z-score is -0.0807.

`COC(=O)[C@@]1(Cc2ccccc2)[C@H]2c3cc(C(=O)N4CCCC4)n(Cc4ccc(C)o4)c3C[C@H]2CN1C(=O)c1ccccc1` came in with a composite z-score of 0.0632.

The molecule `COCC(=C=CC[C@H](O)c1ccc(OCCO)cc1)C[C@H](O)c1cc(Cl)cc(Cl)c1O` showed a composite z-score of 0.0724.

For the origin of these results see PubChem BioAssay.
